From the OligoGym collection

biological target: USP44; assay: pooled miR-30 sensor sort-seq; sequence = guide strand; settings: shRNA
Further: reference of the scale not given here.

Sequence	sensor-assay potency score (higher = more potent)
TTGCACAAGTTCATCATCCGAG	0.487
TACAACATTCAGAACTTGTTTG	-0.39
TACGCTTTGAGTTACACTGGTC	0.148
TATCATTCAGAACATAATCATC	-1.41
TTGATTTGTTGTCACATGCAAG	-1.1
TTGCAGTCCACACAGTGCCATT	-1.55
TTGATCTTCACTTTGAAGCAGA	-0.107
TAACTTGATACTCCAATTCCTG	-1.33
TTGCAGTGTACCCAGAACCCTC	-1.01
TTTGATATACTACTGTATCTGT	0.327
TATAAAACAAGATATAAGCTTG	-0.0233
TATCTTTTGCTGGTGATGCTGG	-0.299
